Reference: PubChem BioAssay AID2016 (NMMLSC, 2009)
Among all 330,000 compounds or so, about 1,700 (0.52%) were called active.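 The calls were made as follows: active = GFP response versus DMSO above a set limit, roughly screen mean plus 3 SD (cut at about 180% in these data); inconclusive = fewer than 70 cells counted for a yeast strain; inactive = the rest.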 What follows is part of a selection rich in actives, with near analogues and random picks from the rest.

Assay: modulators of MEP2-GFP levels in yeast, primary screen, S. cerevisiae, multiplex flow cytometry, MLPCN library (AID 2016);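 also: median GFP fluorescence of the barcode-gated MEP2-GFP cells per well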
Conditions: S. cerevisiae MEP2-GFP strain, 3 h, at 10 µM, active compounds read high, 100% = DMSO control level

GFP response vs DMSO, inactive:
COc1ccc(Cl)cc1NC(=O)COC(=O)C(CC(C)C)N1C(=O)C2CC=CCC2C1=O (configuration not stated) 90.8%
Cc1cc(C)n(-c2ccc(NC(=O)C3CCCCN3C(=O)c3cccs3)cc2)n1 (configuration not stated) 92.9%
COc1cccc(-n2c(SCC(=O)NC3CCS(=O)(=O)C3)nc3ccccc3c2=O)c1 (configuration not stated) 109%
COCCOC(=O)C1=C(C)NC(=O)NC1c1cc2c(cc1Br)OCO2 (configuration not stated) 95.2%
COc1ccc(S(=O)(=O)NCC(c2ccco2)N2CCOCC2)cc1 (configuration not stated) 97.3%
COCC1CCN(C(=O)c2ccc3oc(Cc4ccccc4)nc3c2)C1 (configuration not stated) 101%
Cc1nn(Cc2ccccc2)c(C)c1NS(=O)(=O)c1ccccc1 111%
O=C(c1ccncc1)c1ccc([N+](=O)[O-])cc1 90.2%
Cc1c(C(=O)Nc2cccc(-c3nnc4n3CCCCC4)c2)oc2ccccc12 104%
Cc1ccc(S(=O)(=O)c2nnn3c2nc(N2CCN(c4ccccn4)CC2)c2ccccc23)cc1 112%
Cc1nccn1CC(=O)N/N=C/c1ccc(O)c(O)c1 105%
Cc1c(NC(=O)Nc2cccc([N+](=O)[O-])c2)c(=O)n(-c2ccccc2)n1C 103%
Brc1ccc2c(c1)[C@H]1OCC[C@H]1[C@@H](c1cccs1)N2 102%
COc1ccccc1NC(=O)C[n+]1ccccc1 108%
O=C(CSc1ncccn1)NCCc1ccccc1 96.5%
COCCN(C(=O)CCC(=O)Nc1ccccn1)C(C(=O)NCCC(C)C)c1ccc(OC)cc1 (configuration not stated) 107%
COc1ccc(S(=O)(=O)NC(C)C(=O)NCc2ccncc2)cc1Cl (configuration not stated) 102%
CC(C)(C)c1ccc(C(CC(=O)O)NS(=O)(=O)Cc2ccccc2)cc1 (configuration not stated) 98.8%
Cc1ccc(C2(C)NC(=O)N(CC(=O)N3CC(=O)Nc4ccccc43)C2=O)cc1 (configuration not stated) 95%
O=C(NC1CCCC1)C(=O)c1c[nH]c2ccccc12 90.7%
C[N+](C)(C)CCNC(=O)c1cc[n+](Cc2ccccc2)c(/C=N/O)c1 104%
Cc1nc2ccccc2c(=O)n1NC(=O)c1ccccc1 99.1%
Cc1cccc2sc(N(CCCN(C)C)C(=O)CCS(=O)(=O)c3ccccc3)nc12 93.5%
Cc1cccc(NC(=O)c2ccc3nsnc3c2)c1C 100%
O=C(CC1CCCCC1)NCc1ccc(F)cc1 92.1%
CCOC(=O)c1c(NC(=O)CSc2nnc(CN3CCOCC3)n2C)sc2c1CCCC2 99.8%
Cc1ccc(F)c(NC(=O)CCOc2ccccc2C)c1 96.5%
CC(C)(C)NC(=O)C(c1ccncc1)N(C(=O)CNC(=O)c1ccco1)c1ccc2c(c1)OCO2 (configuration not stated) 111%
O=C(c1cccc(Cl)c1)N1CCN(Cc2ccccc2)CC1 110%
COc1cccc(N(C(=O)CNC(=O)c2ccco2)C(C(=O)NC2CCCCC2)c2cccnc2)c1 (configuration not stated) 104%
COC(=O)C(C)n1cnc2c(nnn2-c2ccc(F)cc2)c1=O (configuration not stated) 95.3%
Cc1ccc(-c2csc(NC(=O)Cn3[nH]c(=O)c4ccccc4c3=O)n2)cc1 102%
O=C(CN1CCCC1)N1CCN(c2ccccc2)CC1 91.7%
COc1ccc(CN2CCCC(N3CCc4ccccc4C3)C2)c(O)c1 (configuration not stated) 104%
COc1ccccc1CNC(=O)COn1nnc2ccc(S(=O)(=O)N3CCOCC3)cc21 123%
Cc1cc(C)c(OCCN2CC(C)OC(C)C2)c(Br)c1 (configuration not stated) 101%
Cc1ccc(F)c(NC(=O)CCc2ccccc2)c1 93.7%
CCc1ccccc1NC(=O)CSc1nnc(CCNC(=O)OC(C)(C)C)o1 114%
Cc1cc(C)c(C(N)=O)c(Cl)n1 104%
O=C(Cn1ncc(N2CCCC2)c(Br)c1=O)c1ccc(Cl)cc1 98.2%
CCOc1ccccc1NC(=O)C12CC3CC(C1)CC(c1ccc(C)cc1)(C3)C2 97.6%
Cc1cc(C)c2c(-c3ccc(F)cc3)c(C#N)c(=O)n(C)c2n1 95.2%
COC(=O)Nc1ncc(CN2C(=O)c3ccccc3C2=O)s1 109%
CC(=O)NCC(=O)N1CCC(n2nccc2NC(=O)CCCc2ccccc2)CC1 95.6%
Nc1c(-c2ccccc2)nnn1Cc1ccccc1 96.3%
COc1ccc(NC(=O)CN(C)C(=O)CC2CCCCC2)cc1 102%
CCC(=O)Nc1ccc(C(=O)N2CCN(C(=O)c3ccco3)CC2)cc1 104%
COc1ccc(CNC(=O)C2CCN(C(=O)c3ccccc3)CC2)cc1 96.9%
COc1ccccc1NS(=O)(=O)c1ccc(C)c(C(=O)NCC(c2ccco2)N(C)C)c1 (configuration not stated) 104%
C=CCN1CC(C)/C(=N\O)CC1C (configuration not stated) 93.2%
CCOCc1nnc(NC(=O)CCC2CCCCC2)s1 110%
COc1ccc(C(=O)NCCSc2ccccc2C)cc1 99.7%
CCOC(=O)c1cnc(SCC(=O)Nc2cccc(OC)c2)nc1N 90.7%
Cc1cc(=O)oc2c3c(cc(OCC(=O)NCCC(=O)N[C@@H](C)C(=O)O)c12)OC(C)(C)CC3 92.9%
CC(=O)N1c2ccc(S(=O)(=O)NCCC(=O)N(C)C3CCCCC3)cc2CC1C (configuration not stated) 104%
CCOCCn1c(C(C)C)nc2ccccc21 94.3%
COc1ccc(C(=O)N(Cc2ccccc2)c2ccc(C)cc2)cc1S(=O)(=O)N1CCOCC1 103%
CC(NCC(=O)Nc1cc(Cl)cc(Cl)c1)c1ccccc1 (configuration not stated) 91.3%
O=C(NCCc1ccccc1)C(=O)NCC1OCCN1S(=O)(=O)c1cccs1 (configuration not stated) 108%
O=C(Nc1cccnc1Cl)c1cc(-c2cccc(Cl)c2)on1 103%
O=C(c1ccccc1)N1CCN(c2ccc([N+](=O)[O-])c(NCc3ccco3)c2)CC1 102%
COc1ccc(S(=O)(=O)N(C)CC(=O)NCCCN2CCOCC2)cc1Cl 95.1%
CC(C)(C)NC(=O)C(c1ccc(Cl)cc1)N(CCO)C(=O)c1snc(C(N)=O)c1N (configuration not stated) 97.4%
O=C(CC12CC3CC(CC(C3)C1)C2)Nc1ccc2c(c1)COC2=O 99.2%
Cc1ccc(-c2nc(CS(=O)(=O)CC(=O)NCc3ccc4c(c3)OCO4)c(C)o2)cc1 102%
Cc1ccc(SCCSc2ncccn2)cc1 106%

GFP response vs DMSO, active:
NC(=O)c1nsc(C(=O)N(CCCN2CCOCC2)C(C(=O)NC2CCCCC2)c2ccc(Cl)cc2)c1N (configuration not stated) 238% [may fluoresce violet]
Cc1ccc(Nc2nc(C)cc(C)c2C(N)=O)cc1 209% [may fluoresce violet]
O=C(NCc1ccncc1)C1CCN(C(=O)c2cccc(Cl)c2)CC1 465% [may fluoresce violet]
C/C(=N\NC(=O)c1cccnc1)c1ccc(-c2ccccc2)cc1 189% [may fluoresce violet]
Cc1ccc(C23CC4CC(CC(C(=O)NCC(=O)O)(C4)C2)C3)cc1 292% [may fluoresce violet]
Cc1cc(=O)oc2cc(NC(=O)C3CC(=O)N(Cc4ccccc4)C3)ccc12 (configuration not stated) 559% [may fluoresce violet]
COc1ccc2sc(-c3ccc(N(C)C)cc3)c(C#CCO)c2c1 180% [may fluoresce violet]
CCc1ccc(OCC2c3cc(OC)c(OC)cc3CCN2C(C)=O)cc1 (configuration not stated) 269% [may fluoresce violet]
CCOc1cc(N2CCOCC2)c(OCC)cc1NC(=O)COc1cccc2cccnc12 295% [may fluoresce violet]
CCOC(=O)N1CCN(S(=O)(=O)c2ccc(Br)cc2)CC1 576% [may fluoresce violet]
COc1ccc(CCNC(=O)CS(=O)(=O)Cc2nc(-c3ccc(C)cc3)oc2C)cc1OC 186%
O=C(CC1SC(=Nc2ccccc2F)N(CCN2CCOCC2)C1=O)Nc1ccc(F)cc1F (configuration not stated) 177%
Cc1ccc2sc(N(CCN(C)C)C(=O)/C=C/c3cccs3)nc2c1C 253% [may fluoresce violet]
COc1ccc(-n2nnnc2SCc2nc(N)nc(N3CCOCC3)n2)cc1 283% [may fluoresce violet]
COc1cc(CN2CCCC(C(=O)c3ccc(SC)cc3)C2)cc(Cl)c1O (configuration not stated) 596% [may fluoresce violet]
O=[N+]([O-])c1ccc(N2CCNCC2)cc1NCc1cccnc1 309% [may fluoresce violet]
